The values that follow come from PubChem BioAssay.

Each structure is given as a SMILES string. The source made the active and inactive calls. Unless noted, no rule for the calls is given here.

The nature of assay [1]: compound effects on lung adenocarcinoma cell viability – A549, calcein-AM fluorescence, 48 h, basal, profiling panel (AID 1162). Also: test concentration not given here. Particulars: higher = more signal.
Assay [2] can be described thus: compound effects on differentiated 3T3-L1 adipocyte viability – cell-based, 3T3-L1 adipocytes, calcein-AM fluorescence, 48 h, basal, profiling panel (AID 1163). Also: test concentration not given here. Particulars: 3T3-L1 adipocytes viability, higher = more signal.
A short description of assay [3]: compound effects on hepatocellular carcinoma cell viability – HepG2, calcein-AM fluorescence, 48 h, basal, profiling panel (AID 1164). Also: test concentration not given here. The conditions noted are these: higher = more signal.
Assay [4] is described as follows: compound effects on multiple myeloma cell viability – MM1S, calcein-AM fluorescence, 48 h, basal, profiling panel (AID 1165).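 Also: viability of MM1S multiple myeloma cells under basal unstimulated conditions; test concentration not given here.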 Particulars: higher = more signal.
The nature of assay [5]: calcein-AM signal in unstimulated myeloma cells – cell-based, calcein-AM fluorescence, 48 h, PK04 Diversity Set, profiling panel (AID 1166).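 Also: cells grown under basal conditions without added stimulus; test concentration not given here.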 The conditions noted are these: RPMI8226 myeloma viability, higher = more signal.
Assay [6] is described as follows: JC-1 mitochondrial signal, unstimulated HepG2 cells – cell-based, JC-1 fluorescence, 24 h, 100 nL compound, profiling panel (AID 1167). Also: test concentration not given here. The conditions noted are these: HepG2 mitochondrial potential, higher = more signal.
Assay [7] can be described thus: JC-1 mitochondrial signal, unstimulated adipocytes – cell-based, JC-1 fluorescence, 3T3-L1 adipocytes, 24 h, 100 nL compound, profiling panel (AID 1168). Also: test concentration not given here. The conditions noted are these: JC-1 mitochondrial fluorescence, higher = more signal, called active from +8 up or from −8 down.
A short description of assay [8]: JC-1 mitochondrial signal, unstimulated myeloma cells – cell-based, JC-1 fluorescence, RPMI8226, 24 h, 100 nL compound, profiling panel (AID 1169). Also: test concentration not given here. The conditions noted are these: JC-1 mitochondrial potential fluorescence, higher = more signal.
A short description of assay [9]: JC-1 mitochondrial signal, unstimulated MM1S myeloma – cell-based, JC-1 fluorescence, 24 h, 100 nL compound, profiling panel (AID 1170). Also: test concentration not given here. The conditions noted are these: MM1S mitochondrial potential, higher = more signal.
Assay [10] is described as follows: resazurin metabolic signal in A549 cells – cell-based, resazurin fluorescence, 24 h, PK04 Diversity Set, profiling panel (AID 1171). Also: test concentration not given here. Particulars: A549 viability, higher = more signal, called active from +8 up or from −8 down. A general note: The colour change of resazurin is a common sign of viable cells or microbes.
Assay [11] in a line: resazurin metabolic signal in HepG2 cells – cell-based, resazurin fluorescence, 24 h, PK04 Diversity Set, profiling panel (AID 1172). Also: test concentration not given here. The conditions noted are these: HepG2 viability, higher = more signal.
The nature of assay [12]: budding yeast growth changes without added modifier – OD600, strain BY4716, 24 h, basal condition, primary screen (AID 1173). Particulars: S. cerevisiae BY4716 growth, OD600, 24 h; higher = more signal, called active from +8 up or from −8 down.
Assay [13] is described as follows: viability profiling in MM1S myeloma cells – cell-based, resazurin fluorescence, basal, 24 h, PK04 Diversity Set, profiling panel (AID 1174). Also: test concentration not given here. Particulars: higher = more signal, called active from +8 up or from −8 down.
The target in assay [14] is Dihydroorotate dehydrogenase (quinone), mitochondrial (Plasmodium falciparum (isolate 3D7)) (UniProt Q08210). The experiment in a line: inhibition of P. falciparum DHODH – biochemical, C-terminal His tag, absorbance 600 nm, primary screen (AID 1175).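 Also: recombinant parasite enzyme with a five histidine tag at its C terminus; test concentration not given here.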 Particulars: PfDHODH enzyme, DCIP absorbance 600 nm; higher = more signal, called active from +8 up or from −8 down.
A short description of assay [15]: inhibition of PAO1 biofilm formation – strain PAO1, LB-PBS medium, absorbance 600 nm, primary screen (AID 1176). Also: test concentration not given here. The conditions noted are these: P. aeruginosa PAO1 growth/biofilm, A600, 12 h; higher = more signal.
Assay [16] in a line: growth modulation of vineyard yeast isolate – strain RM11-1a, OD600, basal, 24 h, primary screen (AID 1177).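 Also: cultures grown under basal conditions with no added stressor; test concentration not given here.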 The conditions noted are these: S. cerevisiae RM11-1a growth, OD600, 24 h; higher = more signal, called active from +8 up or from −8 down.
Assay [17] can be described thus: growth of efflux-deficient E. coli DRC39 – strain DRC39, OD650, 24 h, E. coli filamentation inducers, primary screen (AID 1178).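 Also: growth measured as culture turbidity by optical density at 650 nm; test concentration not given here.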 Particulars: E. coli DRC39 acrAB, higher = more signal, called active from +8 up or from −8 down.
A short description of assay [18]: growth of efflux-deficient E. coli DRC39 – strain DRC39, OD650, 48 h, E. coli filamentation inducers, primary screen (AID 1179).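 Also: screen aims at cell division blockers that make cells filament.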 Particulars: E. coli DRC39 delta-acrAB growth, higher = more signal, called active from +8 up or from −8 down.
Assay [19] in a line: viability profiling in RPMI8226 myeloma cells – cell-based, resazurin fluorescence, basal, 24 h, PK04 Diversity Set, profiling panel (AID 1180).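 Also: RPMI8826 multiple myeloma cell line at 5000 cells per well; test concentration not given here.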 The conditions noted are these: higher = more signal.
Assay [20] deals with E3 ubiquitin-protein ligase XIAP (Homo sapiens) (UniProt P98170). Nature of the assay: small molecules binding XIAP protein – biophysical, small-molecule microarray, fluorescence 635 nm, primary screen (AID 1181).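 Also: score merges 667 nm emission and signal to noise over triplicate slides.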 The conditions noted are these: higher = more signal.
Sequence of E3 ubiquitin-protein ligase XIAP (Homo sapiens) (P98170 whole entry, looked up): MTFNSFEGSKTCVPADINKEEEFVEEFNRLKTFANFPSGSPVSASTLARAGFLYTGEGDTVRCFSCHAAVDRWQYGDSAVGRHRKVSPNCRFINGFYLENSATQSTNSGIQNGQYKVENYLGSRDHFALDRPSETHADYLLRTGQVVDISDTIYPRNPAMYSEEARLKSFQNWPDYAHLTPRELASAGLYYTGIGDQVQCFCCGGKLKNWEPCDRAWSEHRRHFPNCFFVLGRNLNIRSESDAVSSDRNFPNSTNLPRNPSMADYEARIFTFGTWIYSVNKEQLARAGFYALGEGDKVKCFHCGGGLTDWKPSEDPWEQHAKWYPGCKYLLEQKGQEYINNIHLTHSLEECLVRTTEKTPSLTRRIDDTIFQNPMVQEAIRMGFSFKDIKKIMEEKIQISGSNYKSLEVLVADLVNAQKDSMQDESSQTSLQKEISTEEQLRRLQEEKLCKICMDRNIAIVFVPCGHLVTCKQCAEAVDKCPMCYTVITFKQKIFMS

Sequence of Dihydroorotate dehydrogenase (quinone), mitochondrial (Plasmodium falciparum (isolate 3D7)) (Q08210 whole entry, looked up): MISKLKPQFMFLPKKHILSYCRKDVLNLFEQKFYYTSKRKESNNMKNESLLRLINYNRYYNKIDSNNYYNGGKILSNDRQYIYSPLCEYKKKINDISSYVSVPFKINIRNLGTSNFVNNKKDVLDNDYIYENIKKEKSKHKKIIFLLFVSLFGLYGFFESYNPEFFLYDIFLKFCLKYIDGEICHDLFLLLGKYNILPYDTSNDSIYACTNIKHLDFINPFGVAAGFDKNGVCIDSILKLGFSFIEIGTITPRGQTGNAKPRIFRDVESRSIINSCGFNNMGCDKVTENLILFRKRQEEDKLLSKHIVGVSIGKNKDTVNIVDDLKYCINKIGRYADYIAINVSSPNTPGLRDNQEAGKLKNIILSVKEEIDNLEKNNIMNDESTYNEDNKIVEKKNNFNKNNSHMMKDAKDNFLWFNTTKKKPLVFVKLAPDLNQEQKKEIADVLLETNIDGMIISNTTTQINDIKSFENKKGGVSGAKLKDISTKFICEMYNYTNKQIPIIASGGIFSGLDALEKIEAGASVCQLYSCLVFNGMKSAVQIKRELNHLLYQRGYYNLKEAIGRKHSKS

For the compound `O=C1N[C@@H](Cc2ccccc2)C(=O)N2[C@@H]1C[C@@H](C(=O)O)[C@H]2c1ccc(O)cc1`, the z-score in assay [1] is -0.178; in assay [2], 0.699; in [3] it was -0.361; in assay [4] it was -3.36; in assay [5], 0.293; in assay [6] it was 0.873. Further, the z-score was 0.649 (inactive) in assay [7]; 0.201 in assay [8]; -0.75 in assay [9]; -0.182 (inactive) in assay [10]; -0.425 in assay [11]; -1.14 (inactive) in assay [12]. The z-score in [13] is 0.746 (inactive); in assay [15], -0.13 (inactive); in assay [16] it was -0.319 (inactive); in assay [17], -0.143 (inactive); in assay [18] it was -0.803 (inactive); in assay [19] it was 0.0674. For the same compound, the composite z-score is -0.708 (inactive) in [14] and 0.0518 in [20].
`O=C(CS)NCCCCCCNC(=O)[C@@H]1C[C@@H]2C(=O)NCC(=O)N2[C@@H]1c1ccc(O)cc1`: the z-score in [1] is 0.622; in assay [2] it was 0.182; in [3], 0.435; in [4], 0.21; in [5], 1.06; in [6] it was 0.677. The z-score in [7] is 0.138 (inactive); in assay [8], 0.391; in assay [9], -0.386; in [10] it was -0.746 (inactive); in assay [11] it was 0.263; in [12] it was -0.185 (inactive). Further, the z-score in assay [13] is 0.426 (inactive); in [15], 0.171 (inactive); in assay [16] it was -1.97 (inactive); in [17], 0.858 (inactive); in assay [18], 1.62 (inactive); in [19], 0.0464. In addition, the composite z-score in assay [14] is -0.757 (inactive); in assay [20], -0.02.
On to `O=C1C[C@@](C(=O)NCC(F)(F)F)(c2ccc([N+](=O)[O-])cc2)[C@@H](c2ccc(CO)cc2)N1CC12CC3CC(CC(C3)C1)C2`, for which the z-score in [1] is -1.8; in assay [2], 1.4; in assay [3], -1.57; in [4], -2.72; in assay [5], -4.39; in assay [6], -1.09. Further, the z-score is -1.29 (inactive) in [7]; -1.04 in [8]; -0.0442 in [9]; -2.08 (inactive) in assay [10]; -1.85 in assay [11]; 0.188 (inactive) in assay [12]. Also, the z-score in [13] was -1.4 (inactive); in assay [15], 0.36 (inactive); in assay [16] it was 0.419 (inactive); in [17] it was -0.229 (inactive); in assay [18], -0.684 (inactive); in [19] it was -2.92. Moreover, the figures for the composite z-score in assay [14] and in assay [20] were 0.042 (inactive) and 0.144, respectively.
For `Cc1ccccc1C(O)C1C=CC2C(=O)N(c3ccccc3)C(=O)C2N1Nc1ccc([N+](=O)[O-])cc1` (stereo not given), the z-score was -1.06 in assay [1]; -0.127 in assay [2]; -1.2 in assay [3]; -0.127 in [4]; -0.566 in assay [5]; -1.04 in [6]. Moreover, the z-score was -1.1 (inactive) in assay [7]; -0.247 in assay [8]; 0.585 in assay [9]; 0.306 (inactive) in assay [10]; -0.368 in [11]; -0.14 (inactive) in assay [12]. The z-score in [13] was -0.327 (inactive); in assay [15], 1.29 (inactive); in assay [16] it was -0.0035 (inactive); in [17] it was -0.328 (inactive); in [18] it was -0.316 (inactive); in [19], -0.0045. Besides, the composite z-score in assay [14] is 0.718 (inactive); in assay [20] it was 0.167.
`[N-]=[N+]=Nc1ccccc1C[C@]1(C(=O)O)N=C(c2ccc(OCCCO)cc2)O[C@H]1c1ccccc1N=[N+]=[N-]`: the z-score in [1] is -0.35; in assay [2], 0.22; in assay [3], 0.0698; in [4], -2.38; in assay [5], -1.43; in [6] it was -0.914. In addition, the z-score in [7] is -0.424 (inactive); in assay [8], -0.739; in assay [9] it was 0.51; in assay [10], -0.371 (inactive); in assay [11] it was 0.675; in assay [12], -2.36 (inactive). Also, the z-score in assay [13] is -0.0953 (inactive); in assay [15] it was 1.13 (inactive); in assay [16], -0.296 (inactive); in [17], 2.43 (inactive); in assay [18], 0.76 (inactive); in [19], -0.215. In addition, the results for the composite z-score in assay [14] and in [20] were 0.463 (inactive) and -0.145, respectively.
For `COCCOC(=O)N1C(=O)[C@@]2(c3ccccc31)[C@H](c1ccc(OCCO)cc1)N1[C@H](c3ccccc3)[C@H](c3ccccc3)OC(=O)[C@H]1[C@@H]2C(=O)N1CCCCCCC1`, the z-score in assay [1] is 0.246; in assay [2], 0.0203; in assay [3] it was 0.0373; in assay [4], -2.74; in [5], -0.846; in assay [6] it was -0.0288. Moreover, the z-score was -3.41 (inactive) in assay [7]; -0.345 in assay [8]; -0.899 in assay [9]; 0.0556 (inactive) in [10]; 1.11 in assay [11]; 0.492 (inactive) in [12]. Moreover, the z-score in [13] is 0.441 (inactive); in assay [15], 1.84 (inactive); in assay [16] it was 2 (inactive); in [17], -0.965 (inactive); in [18], -0.618 (inactive); in assay [19], 1.04. For the same compound, the composite z-score is 0.132 (inactive) in [14] and 2.64 in [20].
Regarding `Cc1c(NC(=O)/C(C#N)=C/c2ccccc2Cl)c(=O)n(-c2ccccc2)n1C`, the z-score in assay [1] is 1.62; in [2] it was 0.228; in assay [3] it was 1.02; in assay [4], 0.867; in assay [5], 1.52; in assay [6] it was 0.771. The z-score was 1.14 (inactive) in assay [7]; -0.0416 in [8]; -1.04 in [9]; -0.357 (inactive) in assay [10]; 0.294 in [11]; -1.08 (inactive) in [12]. For the same compound, the z-score is 0.242 (inactive) in assay [13]; 0.543 (inactive) in [15]; -0.688 (inactive) in [16]; 1.17 (inactive) in assay [17]; 1.36 (inactive) in assay [18]; 0.0753 in [19]. The composite z-score was -1.73 (inactive) in assay [14] and 0.197 in assay [20].
As for `C[C@@H]1ON(c2ccc(I)cc2)[C@H](c2ccc(OC(=O)OC(C)(C)C)cc2)[C@H]1C(=O)N1C(=O)OC[C@H]1Cc1ccccc1`, the z-score in assay [1] was 0.0132; in assay [2], 1.06; in [3], 1.61; in assay [4], -0.234; in assay [5], 0.351; in assay [6] it was 0.144. Moreover, the z-score in [7] is 0.498 (inactive); in [8], -0.366; in assay [9], -1.81; in assay [10], 1.33 (inactive); in [11] it was 1.14; in [12], -1.24 (inactive). The z-score in assay [13] is 1.6 (inactive); in assay [15] it was 0.294 (inactive); in [16], 0.61 (inactive); in assay [17], 1.81 (inactive); in assay [18] it was 1.2 (inactive); in assay [19] it was 1.87. In addition, the composite z-score is -0.571 (inactive) in [14] and -0.0448 in assay [20].
